Hits are enriched below; roughly 4.8% of the tested compounds scored in any of these assays.
HIF act: HIF pathway transcriptional activation; AID 1910; U2OS HRE-luciferase reporter, luminescence; normalized: DMSO 0%, desferrioxamine 100%; activation, % at 7.5 µM (by protocol); 300,000 compounds, 0.32% hits;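 active = mean activation of at least 10% of the iron chelator positive control signal, with at least half of replicates also reaching 10%; inconclusive = mean and replicate majority disagree about reaching 10%; inactive = mean and most replicates under 10%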
SUMO Mot1 rescue: blocks SUMOylation pathway, rescuing yeast Mot1-301 growth | AID 2716 | 320,000 compounds, 1% hits | growth rescue, % at 18.8 µM | S. cerevisiae Mot1-301 growth rescue, ATP luminescence, 38.5C; percent above DMSO median, 100 means doubled;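 active = every valid replicate shows activation above 250% relative to neutral control wells; inactive = the rest, any valid replicate at or below 250%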;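 note: OY570 slx delta 5 strain wells were the positive control but not used for scaling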
AI-2 QS modul: Vibrio harveyi AI-2 quorum sensing modulation | 300,000 compounds, 0.4% hits | Vibrio harveyi JMH597 AI-2 luminescence/OD600 ratio, 9 h; stronger effect = lower value; strain lacks LuxN and CqsS sensors; 0 = neutral-control median | activity change, % at 7.5 µM; in the data active = activity change below about -75%, passing the limit was not always enough; inconclusive = no clear call, values can overlap the other calls;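 note: luminescence divided by OD600 gain over 9 h not by final OD600 alone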
ALR H2O2 inh: inhibitors of human sulfhydryl oxidase ALR. P55789. purified ALR, DTT oxidation, H2O2 HRP-luminol luminescence. inhibition, % (test concentration not listed). 290,000 compounds, 3.8% hits. AID 485317;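 active = mean replicate inhibition above about 79%, with every replicate also reaching it, limit read from the data; inconclusive = only one of the two criteria met; inactive = mean below limit and not every replicate reaching it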
Target sequence (P55789 whole entry, looked up): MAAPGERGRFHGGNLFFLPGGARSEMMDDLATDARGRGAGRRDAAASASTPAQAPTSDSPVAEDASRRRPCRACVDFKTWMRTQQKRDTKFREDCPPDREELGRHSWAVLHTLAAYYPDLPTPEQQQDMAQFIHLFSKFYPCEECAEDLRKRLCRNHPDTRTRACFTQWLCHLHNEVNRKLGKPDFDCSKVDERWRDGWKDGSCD
Numbers without * were called inactive; ? = inconclusive; . = no result shown.

SMILES	HIF act	SUMO Mot1 rescue	AI-2 QS modul	ALR H2O2 inh
Cn1ccnc1SCC(=O)c1ccc2ccccc2c1	1	-9	-1	99*
CCCCCC(=O)NNC(=S)NC(=O)c1ccccc1[N+](=O)[O-]	0	17	10	1
COc1cccc(C(=O)Nc2cccc(-c3nnc(-c4ccco4)o3)c2)c1	0	9	0	-3
COc1ccc(OC)c(C(=O)N2CCCC(Nc3ccc(F)cc3)C2)c1 (configuration not stated)	0	-20	13	94*
CCCCc1nc2n[nH]c(N)c2c2c1CSC(C)(C)C2	0	15	14	.
O=C1CCCN1CCCNc1ncnc2c1[nH]c1ccc(Cl)cc12	1	-1	8	98*
COc1ccc(S(=O)(=O)Cc2ccc(C(=O)NC3CCCCCC3)o2)cc1	0	-4	-2	4
Cc1ccccc1-c1nc(CS(=O)CC(=O)NC2CC2)c(C)o1 (configuration not stated)	0	-3	10	99*
CCC1CCC2(CC1)NC(=O)N(CC(=O)NCc1ccccc1Cl)C2=O (configuration not stated)	.	-6	.	-3
CCC1CCCCN1C(=O)c1ccc(OC2CCN(C(=O)CCOC)CC2)cc1 (configuration not stated)	2	-4	2	1
O=C(NCCOc1ccccc1)c1cc(C(=O)NCCOc2ccccc2)cc([N+](=O)[O-])c1	-1	-3	-97*	-67
O=C(O)c1cc(S(=O)(=O)Nc2ccc(N3CCCCC3)cc2)ccc1Cl	0	-4	9	98*
COCCn1c(C)c(C)c2c(NCCc3ccccc3)ncnc21	-48	-21	8	43
CCOCCn1c(N2CCCC2)nc2c1c(=O)[nH]c(=O)n2C	1	-4	5	9
CCN(CC)c1ccc(NC(=O)c2ccc(Br)o2)cc1	3	-18	16	96*
COc1ccccc1NC(=O)CSc1nc2nc(C)cc(C)c2c(=O)[nH]1	1	.	11	91*
O=C(CSc1nnc(SCc2cccc3ccccc23)s1)Nc1ccc(C(=O)O)cc1	0	31	26	98*
CCN(CC)CCNC(=S)Nc1ccc2nc(N3CCCC3)cc(C)c2c1	0	-29	16	99*
NC(=O)Cn1cc(/C=N/NC(=O)c2ccc(Cn3cc(Cl)cn3)o2)c(-c2ccccc2)n1	.	13	20	-12
CNC(=O)COC(=O)c1ccc(NC(=O)CC#N)cc1	0	-4	19	98*
C[N+]1(CC(=O)NNc2c3ccccc3nc3ccccc23)CCOCC1	1	-13	5	99*
Cc1nc(NC(=O)c2ccccc2)sc1C	2	2	43	-1
Cc1c(NC(=O)CN2CCN(c3ccc(O)cc3)CC2)c(=O)n(-c2ccccc2)n1C	0	1	15	99*
Cc1ccc(O)c(C2=NCCNC(C(F)(F)F)=C2)c1	0	-4	6	91*
NS(=O)(=O)c1cc2c(cc1Cl)NC(c1ccccc1OCC(=O)O)NS2(=O)=O (configuration not stated)	0	-2	34	1
SMILES	HIF act	SUMO Mot1 rescue	AI-2 QS modul	ALR H2O2 inh
Cc1ccc2c(c1)c1c(n2C)C(C(N)=O)CCC1 (configuration not stated)	0	-11	9	3
Cc1cccn2c(=O)c3cc(C(=O)NCc4cccnc4)c(=N)n(CC4CCCO4)c3nc12 (configuration not stated)	0	14	7	.
CCC(Oc1ccc(C)c(C)c1)C(=O)N1CCCN(C)CC1 (configuration not stated)	-1	-11	16	-2
CC(C)C(=O)N(c1ccc2oc(=O)sc2c1)S(=O)(=O)c1ccccc1	0	-23	-2	96*
COc1ccc(CCNC(=O)C(C)OC(=O)c2nsc(Cl)c2Cl)cc1OC (configuration not stated)	-1	-7	17	-9
Cc1cc(C)nc(SCc2ccc(C(=O)N/N=C/c3ccccc3C(=O)O)cc2)n1	-1	.	19	91*
CCOc1ccc(N(CC(=O)NCCSCc2ccc(Cl)cc2)S(C)(=O)=O)cc1	-2	-16	17	0
COc1ccc(NC(=O)CSc2nccn2Cc2ccco2)cc1	3	-10	0	99*
CCCNS(=O)(=O)c1cc2c3c(c1)CCN3C(=O)CC2	0	-6	12	-8
C[C@H](CO)N1C[C@H](C)[C@@H](CN(C)S(C)(=O)=O)Oc2ccc(NC(=O)c3ccncc3)cc2C1=O	.	-13	.	-6
O=S(=O)(Cc1ccccc1)NCCc1cccc(Cl)c1	1	104	4	-1
COc1cc(OC)cc(C(=O)NNC(=O)CCC(=O)c2cc(C)sc2C)c1	.	-2	.	.
CC(C)c1ccc(NC(=O)COC(=O)c2cc(=O)[nH]c3ccccc23)cc1	.	9	.	0
CCCSc1cc(NCCOC(C)=O)c([N+](=O)[O-])c2nonc12	0	-3	31	-16
CC(=O)Nc1cccc(NC(=O)CSc2nccn2Cc2ccccc2)c1	-1	-15	19	24
Cc1cc(Cl)cc(C)c1OCCOCCNCc1ccccc1	-1	17	3	1
CS(=O)(=O)Nc1ccccc1C(=O)N1CCCC1	0	-4	17	-6
Nn1c(SCc2ccc(Br)cc2)nnc1-c1ccccn1	2	-2	-54	-18
Cc1ccc(S(=O)(=O)N2CCN(C(=O)CN3C(=O)NC4(CCCC4)C3=O)CC2)c(C)c1	0	4	6	-6
O=c1c(C(c2c(O)nc3n(c2=O)CCS3)c2cccc3ccccc23)c(O)nc2n1CCS2	2	-24	21	96*
CCn1cc(S(=O)(=O)N2CCN(c3ccc(Cl)cc3)CC2)cn1	0	264	9	9
CCc1ccccc1N1C(=O)C2CC=CCC2C1=O (configuration not stated)	-1	7	9	-19
CSc1cccc(NC(=O)c2ccc(NC3=NC4CS(=O)(=O)CC4S3)cc2)c1 (configuration not stated)	0	-21	11	99*
Cc1cc(NC(=O)CSc2nc3c(c(=O)n2-c2ccc(Cl)cc2)SCC3)no1	45*	-16	18	-1
COc1ccc(CNC(=O)c2cccc3c2C(=O)N(CC2CCCO2)C3)cc1 (configuration not stated)	0	-7	8	88*
COc1ccc(CSCC(=O)Nc2ccccc2)cc1[N+](=O)[O-]	-4	392	23	99*
COc1cc(/C=N/NC(=O)c2cc(C)oc2C)ccc1O	0	.	7	99*
